Calls of active or inactive are those of the source. A call without a number means that no potency is given here. The call rests on the fitted dose curve; in most records, active means well fitted activation curve with a large enough effect; inconclusive means small, poorly fitted or top-dose-only effect; inactive means flat fitted curve, though single readings scatter.
experiment: Cellular Toxicity (caspase-3) SHSY5Y (AID 657); conditions: SH-SY5Y caspase-3 activation; series mostly up to 91.7 µM
Description: NIH Chemical Genomics Center [NCGC]
NIH Molecular Libraries Screening Centers Network [MLSCN]
National Institutes of Environmental Health Sciences [NIEHS]
National Toxicology Program [NTP]
We have developed a 1536-well cell-based assay for quantitative high throughput screening (qHTS) against a number of cell lines to determine in vitro caspase 3/7 activity of small molecules. This particular assay uses the SH-SY5Y cell line which is derived from human neuroblastoma.
NCGC Assay Protocol Summary:
The Caspase-Glo 3/7 assay (Promega) is a homogeneous method to measure caspase-3 and caspase-7 activities in cultured cells. The quantitation of caspase 3/7 activity is based on the cleavage of a peptide-aminoluciferin substrate. After caspase cleaves the substrate the free aminoluciferin is liberated and serves as the substrate of luciferase, which generates the light. The luminescent signal is proportional to the amount of caspase 3/7 activity present.
Using the Caspase-Glo 3/7 assay, the amount of caspase 3/7 activity was measured in the SH-SY5Y cell line with complete culture medium following compound treatment for 16 hours. The assay was performed in opaque white 1536-well plates. In the screen, staurosporine and doxorubicin were used as positive controls. Library compounds were measured for their ability to cause the activation of caspase 3/7 in the cell line, as reflected by an increase in luminescence signal, in a concentration-dependent manner. Data were normalized to the controls for basal activity (DMSO only) and 100% stimulation (10 uM staurosporine). AC50 values were determined from concentration-response data modeled with the standard Hill equation.
qHTS protocol for caspase 3/7 assay in SH-SY5Y cells
[Step] [Parameter] [Value] [Description]
1. Reagent; 5 uL; 1500 SH-SY5Y cells/well
2. Time; 5 hr; 37 °C incubation
4. Controls; 23 nL; doxorubicin 7 pM to 100 uM & staurosporine 1.4 pM to 20 uM
5. Time; 16 hr; 37 °C incubation
6. Reagent; 5 uL; Caspase-Glo 3/7 reagent
7. Time; 1 hr; Room Temperature
8. Detection; Luminescence; Viewlux plate reader
Keywords: caspase 3/7, apoptosis, SH-SY5Y cell line, luminescence, NTPHTS, NTPHTS_NCGC, NIEHS, EPA, DSSTox, MLSMR, MLSCN, NIH Roadmap, qHTS, NCGC
Potency means the concentration at half of the fitted maximal effect.

Which Potency does the source give for `Oc1cccc(O)c1O` here?
Its Potency is “inactive”.

Which Potency does the source give for `Nc1ccc(N=Nc2ccccc2)c(N)n1` here?
Its Potency is “inactive”.

For `CCCCO`, which Potency is on record?
Its Potency is “inactive”.

For `CCOC(C)OCC`, which Potency is on record?
The Potency was “inactive”.

Which Potency does the source give for `CO` here?
Its Potency is “inactive”.

For `CO/N=C(/C(=O)N[C@@H]1C(=O)N2C(C(=O)O)=C(COC(N)=O)CS[C@H]12)c1ccco1`, which Potency is on record?
The Potency was “inactive”.

Which Potency does the source give for `CC(C)(C)CC(C)(C)c1ccc(OCCO)cc1` here?
Its Potency is “inactive”.

For `Cc1ccc(S(=O)(=O)O)cc1C`, which Potency is on record?
The Potency was “inactive”.

Which Potency does the source give for `ClC(Cl)Cl` here?
The Potency was “inactive”.

Which Potency does the source give for `Cc1ncc[nH]1` here?
Its Potency is “inactive”.

Which Potency does the source give for `[O-][N+](=Nc1ccccc1)c1ccccc1` here?
The Potency was “inactive”.

With `OC[C@H]1O[C@@H]2O[C@H]3[C@H](O)[C@@H](O)[C@@H](O[C@H]4[C@H](O)[C@@H](O)[C@@H](O[C@H]5[C@H](O)[C@@H](O)[C@@H](O[C@H]6[C@H](O)[C@@H](O)[C@@H](O[C@H]7[C@H](O)[C@@H](O)[C@@H](O[C@H]1[C@H](O)[C@H]2O)O[C@@H]7CO)O[C@@H]6CO)O[C@@H]5CO)O[C@@H]4CO)O[C@@H]3CO` as the compound, how does the Potency read?
The Potency was “inactive”.

With `C=C1C(CCl)(CCl)C2(Cl)C(Cl)C(Cl)C1(Cl)C2(Cl)Cl` (configuration not stated) as the compound, how does the Potency read?
Its Potency is 39.8 µM (active).

For `O=c1n(CC2CO2)c(=O)n(CC2CO2)c(=O)n1CC1CO1` (configuration not stated), which Potency is on record?
The Potency was 12.6 µM (active).

Which Potency does the source give for `CC(C)O` here?
The Potency was “inactive”.

With `OB(O)O` as the compound, how does the Potency read?
Its Potency is “inactive”.

Which Potency does the source give for `O.O.O.O.O.O.O.O=S(=O)([O-])[O-].[Co+2]` here?
Its Potency is “inactive”.

With `O=P(O)(O)O` as the compound, how does the Potency read?
The Potency was “inactive”.

With `c1ccc2ccccc2c1` as the compound, how does the Potency read?
Its Potency is “inactive”.

For `C[C@H]1O[C@@H](O[C@H]2[C@@H](O)C[C@H](O[C@H]3[C@@H](O)C[C@H](O[C@H]4CC[C@@]5(C)[C@H](CC[C@@H]6[C@@H]5C[C@@H](O)[C@]5(C)[C@@H](C7=CC(=O)OC7)CC[C@]65O)C4)O[C@@H]3C)O[C@@H]2C)C[C@H](O)[C@@H]1O`, which Potency is on record?
The Potency was “inactive”.

Which Potency does the source give for `Nc1ncnc2c1ncn2[C@H]1CC[C@@H](CO)O1` here?
The Potency was “inactive”.

With `Oc1ccc(/C=C/c2cc(O)cc(O)c2)cc1` as the compound, how does the Potency read?
The Potency was “inactive”.

For `CC1=CCC2CC1C2(C)C` (configuration not stated), which Potency is on record?
Its Potency is “inactive”.

With `OCl` as the compound, how does the Potency read?
Its Potency is “inactive”.

With `Nc1nccs1` as the compound, how does the Potency read?
Its Potency is “inactive”.

For `OCC(O)CO`, which Potency is on record?
The Potency was “inactive”.

With `NCCN` as the compound, how does the Potency read?
Its Potency is “inactive”.

Which Potency does the source give for `C/C=C/C=C/C(=O)O` here?
The Potency was “inactive”.

With `COC(=O)c1ccccc1O` as the compound, how does the Potency read?
Its Potency is “inactive”.

Which Potency does the source give for `CC/C=C\C/C=C\C/C=C\CCCCCCCC(=O)O` here?
The Potency was “inactive”.

For `C[C@H](CCC(=O)O)[C@H]1CC[C@H]2[C@@H]3[C@H](O)C[C@@H]4C[C@H](O)CC[C@]4(C)[C@H]3C[C@H](O)[C@]12C`, which Potency is on record?
Its Potency is “inactive”.

For `C[C@H](CCC(=O)O)[C@H]1CC[C@H]2[C@@H]3CC[C@@H]4C[C@H](O)CC[C@]4(C)[C@H]3C[C@H](O)[C@]12C`, which Potency is on record?
The Potency was “inactive”.

For `CCCCC`, which Potency is on record?
The Potency was “inactive”.

With `CC1=CC(=O)NS(=O)(=O)O1` as the compound, how does the Potency read?
The Potency was “inactive”.

For `CC[C@H]1OC(=O)[C@H](C)[C@@H](O[C@H]2C[C@@](C)(OC)[C@@H](O)[C@H](C)O2)[C@H](C)[C@@H](O[C@@H]2O[C@H](C)C[C@H](N(C)C)[C@H]2O)[C@](C)(O)C[C@@H](C)CN(C)[C@H](C)[C@@H](O)[C@]1(C)O`, which Potency is on record?
The Potency was “inactive”.

With `NC(N)=O` as the compound, how does the Potency read?
The Potency was “inactive”.

Which Potency does the source give for `OCc1ccccc1` here?
The Potency was “inactive”.

Source: PubChem BioAssay (NCATS)
